A selection: hits, their analogues and other compounds. The true share with any hit is near 13%.
HCV inhibitor: qHTS Assay for Inhibitors of Hepatitis C Virus (HCV); Huh7.5.1 HCVcc-Cre infection, luciferase reporter, 44 h; Potency, µM (series often up to 41.8 µM), inactives show at the top dose activity change, negative = inhibition, usual class: inhibitors; actives 3.4% (n = 340,000); also: potency is read from the fitted curve at half-maximal effect
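1,000 cells/well; 4 h culture; + compound; + HCVcc-Cre (~0.5 moi); 44 h; luciferase substrate, RT 15 min; read 15 sec.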
Pf growth 48h: Primary qHTS for delayed death inhibitors of the malarial parasite plastid, 48 hour incubation; P. falciparum luciferase growth in erythrocytes, 48 h; Potency, µM (highest dose often 28.7 µM), for inactives: top-dose activity change, negative = inhibition, most hits filed as inhibitors; actives 5.9% (n = 310,000); AID 504832, 2011; also: potency is read from the fitted curve at half-maximal effect
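Luciferase-expressing parasites in RBCs, 2% Hct / 0.1% parasitemia final; RPMI 1640 + 0.5% Albumax; 37 C, 5% CO2, one generation; luminescence read-out, lower signal = inhibition.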
Pf growth 96h: Primary qHTS for delayed death inhibitors of the malarial parasite plastid, 96 hour incubation; P. falciparum luciferase reporter growth, 96 h; Potency, µM (doses to about 28.7 µM), for the others: at the top dose activity change, negative = inhibition, usual class: inhibitors; actives 6.9% (n = 320,000); also: potency is read from the fitted curve at half-maximal effect
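Erythrocytes infected with luciferase-expressing P. falciparum were dispensed at 2% hematocrit and 0.05% parasitemia (final), then incubated with compounds 96 hours at 37 C in 5% CO2. Luminescence after detection reagent addition reported growth.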
HCMV antiviral: qHTS Assay for inhibitors of the human cytomegalovirus (HCMV); actives 4.5% (n = 410,000); HFF cells, HCMV-luciferase reporter, 72 h; stronger effect = lower value; activity change, negative = inhibition, % at 57.5 µM; AID 1259415, 2018; in the data active = activity change below about -60%; inconclusive = no clear call, values can overlap the other calls; inactive = above about -39%
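After 16 h attachment at 37C, HFF cells received test compound and HCMV-luciferase (1 PFU/cell); reporter luminescence read 72 h later, data normalized against buffer-only and known inhibitor Salinomycin.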
Starred values were filed as active, the others as inactive; ? = inconclusive; . = no result given; [ ] = another dose, or the depositor's remark. Unless noted, calls follow the shape of the dose curve; as a rule, active = well fitted inhibition curve with a large enough effect; inconclusive = small, poorly fitted or top-dose-only effect, or another doubt; inactive = no such curve, though single readings can be large or run the other way. % is scaled to controls: 0 for no effect and ±100 for the full control effect.

SMILES | HCV inhibitor | Pf growth 48h | Pf growth 96h | HCMV antiviral
CCOc1ccc(N/C(N)=N/c2nc(C)cc(C)n2)cc1 | -29% | 0% | 56% | 12
Cc1ccc2c(c1)-c1cc(C)nn1C(c1sccc1C)N2 (configuration not stated) | 4µM* | 21% | . | ?
O=C(Nc1cccc(-c2csc(Nc3ccc(Cl)cc3)n2)c1)c1ccccc1 | ? | ? | ? | -22
COc1ccc(C2c3c(oc4ccccc4c3=O)C(=O)N2c2nc(C)c(C)s2)cc1 (configuration not stated) | . | . | . | 5
COc1ccc(-n2nnnc2SCC#CCO)cc1 | -25% | -6% | 0.47µM* | -8
Brc1ccc(CSc2nnc(-c3ccccn3)n2Cc2ccco2)cc1 | . | ? | 3.7µM* | ?
COc1ccc(NC(=O)C[C@H]2C(=O)N(Cc3ccccc3)C[C@@H]2Cc2ccccc2)cc1 | . | . | . | -16
CC1CCC(C(C)C)C(OC(=O)c2ccccc2N)C1 (configuration not stated) | . | -21% | ? | .
Cc1cccc(NC(=O)CSc2nc3ccccc3nc2N2CCCCC2)c1C | . | . | . | 6
Cc1cc(C(=O)Nc2ccccc2)c(C)o1 | 10% | . | 34% | 8
COc1nc(SC)nc(Cl)c1Cc1ccc(OC(C)C)cc1 | -17% | -16% | 1µM* | 17
O=C(C1CC1)N1CCc2cc(Br)cc(S(=O)(=O)N3CCCCCC3)c21 | ? | 1.7µM* | . | 21
O=C(Nc1ccccc1N1CCOCC1)C1(c2ccc(Cl)cc2)CCC1 | -29% | ? | ? | -66*
Cc1ccc(Cl)cc1N1CCN(C(=O)c2c(C)oc3ncnc(N4CCCCC4)c23)CC1 | . | . | . | -6
Cc1cc(C)c(NC(=O)C2CCN(c3nnc(C)c4c(C)n(-c5ccccc5)nc34)CC2)c(C)c1 | . | . | . | 0
Cc1cccc(C)c1-n1ncc(C(=O)O)c1C1CCN(C(=O)OC(C)(C)C)CC1 | . | . | . | 8
O=c1cc(CN2CCN(S(=O)(=O)c3ccc4c(c3)OCCO4)CC2)c2ccc(O)cc2o1 | ? | ? | . | 25
CCOC(=O)c1c(C)[nH]c(C)c1C(=O)COC(=O)/C=C/c1ccc(Cl)cc1 | -8% | ? | 9.3µM* | 44
CCOc1ccc(S(=O)(=O)n2ccc(C)n2)c2ccccc12 | -4% | 10µM* | ? | -27
CC(=O)Nc1ccc(S(=O)(=O)NC2=C(N3CCN(c4ccc(F)cc4)CC3)C(=O)c3ccccc3C2=O)cc1 | ? | 0.74µM* | . | -23
COc1cc(NC(=O)c2cnc(N)s2)cc(C(=O)Nc2cccc(C(F)(F)F)c2)c1 | ? | 2.6µM* | 3.3µM* | -31
Cc1ccc(C)c(NC(=O)Cn2cc(C(=O)c3ccncc3)c(=O)c3cc(F)ccc32)c1 | . | . | . | 29
COc1ccc(OCC(O)Cn2c(Nc3cccc(C)c3)nc3c2c(=O)n(C)c(=O)n3C)cc1 (configuration not stated) | -21% | 2.3µM* | 3.3µM* | 54
Cc1ccccc1NC(=O)N1C2CCCC1CC(NC(=O)C(C)(C)C)C2 (configuration not stated) | 7% | 0% | 12µM* | 72
OC(CNc1nc(C(F)(F)F)nc2ccccc12)c1ccccc1 (configuration not stated) | ? | ? | ? | -66*
SMILES | HCV inhibitor | Pf growth 48h | Pf growth 96h | HCMV antiviral
Cc1cc(Nc2ccc(C)c(Cl)c2)n2nc(-c3ccccc3)nc2n1 | . | . | . | -27
CC(C)c1ccc(C(=O)Nc2ccc(CN3CCOCC3)cc2)cc1 | ? | 4% | ? | -83*
NC(=O)CCn1c(C(=O)c2ccc(Cl)cc2)c2ccccc2[n+]1[O-] | 11% | 39% | -27% | -88*
O=C(NCc1cccc(Cl)c1)c1cnn2c1NC(c1ccco1)CC2C(F)(F)F (configuration not stated) | ? | . | ? | -38
COc1ccc(F)cc1C(=O)C1CCCN(C(=O)CSc2ccccn2)C1 (configuration not stated) | 13% | ? | -27% | ?
CC(=O)c1c(C)oc2ccc(N(C(=O)Oc3ccccc3)S(=O)(=O)c3ccc(Cl)cc3)cc12 | . | . | . | 20
O=S(=O)(c1ccccc1)N1CCC(c2noc3ccccc23)CC1 | . | . | . | -13
CCN(Cc1ccccc1)Cc1c(O)ccc2oc(C)c(C(=O)Nc3ccc(C)cc3C)c12 | . | . | . | -12
Cc1ccc(S(=O)(=O)c2c(C)nn(C(C)(C)C)c2OC(=O)c2ccc(Br)o2)cc1 | ? | 26% | 19% | -64*
COc1ccccc1NC(=O)C1CCN(S(=O)(=O)c2cn(C)cn2)CC1 | . | . | . | 49
COc1cccc(Nc2nnc(-c3cc4ccc(O)cc4oc3=O)s2)c1 | . | . | . | 16
COCCn1c(C)cc(C2=NNC(=NC3CC3)SC2)c1C | ? | -25% | -99% | -96*
NC(=O)c1cccc(-c2ccc3c(c2)N(CC2CC2)C(=O)COC3)c1 | . | . | . | 30
CC(=O)OC1C(O)C(C)OC(OC2C(OC(=O)C3CCC4C(C3)OC3(CC(OC(=O)/C=C/c5ccccc5)C(C)CO3)C43CO3)OC(C)C(O)C2OC(C)=O)C1O (configuration not stated) | ? | . | . | -98*
CN1CCC(N(C)S(=O)(=O)c2ccc(NC(=O)COc3cccc(Cl)c3)cc2)CC1 | ? | 9.3µM* | 13µM* | -27
CCCN1C(=O)/C(=C/c2ccc(N3CCOCC3)cc2)NC1=S | -21% | -25% | ? | -5
COc1ccccc1Nc1cc(C)nc2nc(-c3ccccc3)nn12 | . | . | . | -86*
O=C(O)c1sc2cccc(Cl)c2c1Cl | 14% | ? | 1.3µM* | 1
O=C(NCc1ccccc1)C(=O)NCC1OCCN1S(=O)(=O)c1ccc([N+](=O)[O-])cc1 (configuration not stated) | -3% | -10% | -8% | -78*
CCN(c1ccccc1)S(=O)(=O)c1ccc(NC(=O)c2nc(SC)ncc2Cl)cc1 | . | . | . | -86*
CC(C)(CC(=O)NCc1ccc(Cl)cc1Cl)CC1=NS(=O)(=O)c2ccccc2N1 | . | . | . | -89*
O=C(CSc1nncn1-c1ccccc1)Nc1cccc(S(=O)(=O)N2CCCCC2)c1 | 13% | -3% | ? | 19
COC(=O)C1(C(=O)OC)c2ccccc2N(S(=O)(=O)c2ccc(C)cc2)C1CC(C)=O (configuration not stated) | . | . | . | -24

Assay outcomes as filed in PubChem BioAssay.
